Outcome and Potency data for 17 compounds are collected here from PubChem BioAssay (Tox21).

Where “and” joins values, the source holds several entries; their conditions need not be identical. Equal entries are not always repeated. Results filed as inconclusive are left out. Some structures have more than one record in an assay (separate samples or runs), and their calls can disagree. Calls of active or inactive are those of the source. Unless noted, calls come from the whole dose curve; as a rule, active = well fitted curve in the direction sought with a large enough effect in the repeat runs; inconclusive = weak or mixed curves; inactive = no such curve, though single readings can be large; an effect the other way counts as inactive or inconclusive.

A short description of test [1]: Caspase-3/7 induction in CHO-K1 cells by small molecules, qHTS assay (AID 1346980). Note: nearly all actives have a fitted effect of over 15% in size. The procedure, abridged: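 Luminescent Caspase-Glo 3/7 read (30min, room temperature) quantified apoptosis induction. Cells were wild-type CHO-K1, treated with compound for 17hr at 37 C and 5% CO2.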
On the technique in general: In qHTS, concentration-response curves come from the screen itself.

Test [2] concerns the target Nuclear receptor subfamily 1 group I member 2 (Homo sapiens) (UniProt O75469). In words: Human pregnane X receptor (PXR) small molecule agonists, qHTS assay (AID 1346982). Note: nearly all actives have a fitted effect of over 35% in size. Note: potency is the fitted concentration of half-maximal effect. The procedure, abridged: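 HepG2 PXR-Luc reporter line, 5% charcoal-stripped FBS; 5 hr pre-incubation, compound (DMSO) 24 hr at 37 C/5% CO2; ONE-Glo 30 min RT; luminescence read-out.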
Test [3] deals with Acetylcholinesterase (Homo sapiens) (UniProt P22303). As to the kind of experiment: Acetylcholinesterase (AChE) small molecule antagonists: colormetric cell-based qHTS assay (AID 1347395; calls by dose curve; note: nearly all actives have a fitted effect of over 30% in size). In outline: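 SH-SY5Y cells attached overnight, exposed to compound 30 min at 37 C, then given DTNB/acetylthiocholine; after 90 min at 37 C, colorimetric thiocholine read gives cellular AChE activity.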
Acetylcholinesterase (Homo sapiens), sequence (P22303 whole entry, looked up): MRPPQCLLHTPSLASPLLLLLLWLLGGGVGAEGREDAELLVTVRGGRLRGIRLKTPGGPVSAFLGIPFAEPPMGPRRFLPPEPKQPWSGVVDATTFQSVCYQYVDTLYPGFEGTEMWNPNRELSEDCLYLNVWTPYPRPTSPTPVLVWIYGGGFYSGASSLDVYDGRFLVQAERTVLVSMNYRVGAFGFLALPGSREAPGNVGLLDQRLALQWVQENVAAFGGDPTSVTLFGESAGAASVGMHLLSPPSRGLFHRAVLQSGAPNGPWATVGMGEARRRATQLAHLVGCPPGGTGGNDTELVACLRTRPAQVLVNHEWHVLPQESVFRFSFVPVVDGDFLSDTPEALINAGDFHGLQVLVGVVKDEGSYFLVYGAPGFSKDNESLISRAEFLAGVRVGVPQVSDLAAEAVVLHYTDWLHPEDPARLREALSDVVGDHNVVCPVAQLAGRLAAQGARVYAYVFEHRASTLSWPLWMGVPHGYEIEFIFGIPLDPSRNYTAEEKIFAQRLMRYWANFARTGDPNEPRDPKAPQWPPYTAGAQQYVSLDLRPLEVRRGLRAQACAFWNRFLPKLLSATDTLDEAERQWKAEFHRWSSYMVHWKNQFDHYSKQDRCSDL

Test [4] has the same target. In words: Acetylcholinesterase (AChE) small molecule antagonists: enzyme-based qHTS assay (AID 1347397; calls by dose curve; note: nearly all actives have a fitted effect of over 55% in size). As to conditions: Potency: AChE enzyme activity inhibition. In outline: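 Colorimetric DTNB readout of acetylthiocholine hydrolysis, 10 min at room temperature, after 30 min room-temperature exposure of 50 mU/mL recombinant human enzyme to compound; DMSO vehicle control.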

The target is the same in test [5]. As to the kind of experiment: Acetylcholinesterase (AChE) small molecule antagonists: fluorescence cell-based qHTS assay (AID 1347398; calls by dose curve; note: nearly all actives have a fitted effect of over 50% in size; note: potency is the fitted concentration of half-maximal effect). The conditions noted are these: Potency: AChE activity. In outline:
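Cellular AChE activity read as thiocholine from acetylthiocholine hydrolysis, detected by Thiolite Green fluorescence at 490/520 nm after 40 min at room temperature. Compounds were pre-incubated 30 min at 37 C on adherent SH-SY5Y cells.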

For test [6] the target is unchanged. As to the kind of experiment: Acetylcholinesterase (AChE) small molecule antagonists: enzyme-based qHTS assay with human liver microsomes (AID 1347399; calls by dose curve; note: nearly all actives have a fitted effect of over 60% in size). The conditions noted are these: Potency: qHTS inhibition. In outline:
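Recombinant human AChE (50 mU/mL in the enzyme mix) and human liver microsomes (0.25 mg/mL final) were preincubated with compound and NADPH (0.25 mg/mL final) for 30 min at 37 C. Acetylthiocholine/DTNB was then added; thiocholine was read colorimetrically after 10 min at room temperature.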

Test [7] concerns the target Cytochrome P450 2C19 (Homo sapiens) (UniProt P33261). In words: Cytochrome P450 Family 2 Subfamily C Member 19 (CYP2C19) small molecule antagonists: luciferase reporter qHTS assay (AID 1671197). Note: nearly all actives have a fitted effect of over 65% in size. Note: potency is the fitted concentration of half-maximal effect. The procedure, abridged: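 P450-Glo CYP2C19 system: enzyme-substrate mix with compound 10 min at room temperature, then NADPH regeneration solution, 1 h at 37C. Proluciferin-to-luciferin conversion detected by luminescence after 20 min with detection reagent; ketoconazole as positive control.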
(In a reporter assay the amount or activity of a reporter protein is the signal.)

Test [8] concerns the target Cytochrome P450 2C9 (Homo sapiens) (UniProt P11712). As to the kind of experiment: Cytochrome P450 Family 2 Subfamily C Member 9 (CYP2C9) small molecule antagonists: luciferase reporter qHTS assay (AID 1671198). Note: nearly all actives have a fitted effect of over 50% in size. Note: potency is the fitted concentration of half-maximal effect. In outline: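 Enzyme-substrate mix preincubated with compound 10 min at room temperature; reaction started with NADPH regeneration solution, 1 h 37C. Luminescent luciferin product read after 20 min detection reagent.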

In test [9] the target is Cytochrome P450 1A2 (Homo sapiens) (UniProt P05177). As to the kind of experiment: Cytochrome P450 Family 1 Subfamily A Member 2 (CYP1A2) small molecule antagonists: luciferase reporter qHTS assay (AID 1671199). Note: nearly all actives have a fitted effect of over 50% in size. Note: potency is the fitted concentration of half-maximal effect. The procedure, abridged:
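Luminescence readout (relative luminescence units) after luciferin detection reagent, 20 min RT. Preceded by 1 h room-temperature CYP1A2 reaction with NADPH regeneration solution following 10 min compound preincubation with enzyme and proluciferin substrate. Furafylline positive control.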

Test [10] concerns the target Voltage-gated inwardly rectifying potassium channel KCNH2 (Homo sapiens) (UniProt Q12809). In words: Human Ether-a-go-go-Related Gene (hERG) channel small molecule antagonists: fluorescence cell-based qHTS assay (AID 1671200).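 Note: hERG-expressing U2OS cells given a thallium stimulus after FluxOR II dye loading; series mostly up to about 77 µM; nearly all actives have a fitted effect of over 50% in size.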 In outline:
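hERG-U2OS cells plated overnight at 37 C, loaded with FluxOR II dye 1 h at RT in dark; after 10 min, thallium stimulus added. Fluorescence (480/540 nm) read kinetically for 2 min at 1 s intervals.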
(hERG is a cardiac potassium channel; its block is linked to QT prolongation.)

For test [11], the target named is Cytochrome P450 3A4 (Homo sapiens) (UniProt P08684). As to the kind of experiment: Cytochrome P450 Family 3 Subfamily A Member 4 (CYP3A4) small molecule antagonists: luciferase reporter qHTS assay (AID 1671201). Note: nearly all actives have a fitted effect of over 50% in size. Note: potency is the fitted concentration of half-maximal effect. In outline:
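P450-Glo CYP3A4 luminescent assay: compounds preincubated 10 min at room temperature with enzyme and proluciferin substrate, NADPH regeneration added, 1 h room-temperature reaction, stopped with luciferin detection reagent; luminescence read after 20 min. Ketoconazole positive control.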

Test [12] concerns the target Nuclear receptor subfamily 1 group I member 2 (Homo sapiens) (UniProt O75469). In words: CYP3A4 induction through human pregnane X receptor (PXR) by small molecules, qHTS assay (AID 1346984). Note: nearly all actives have a fitted effect of over 40% in size. In outline: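 HepG2-derived DPX-2 line carrying PXR plus a CYP3A4-promoter luciferase reporter; cells plated 5 hr, compound-exposed 24 hr at 37C. CYP3A4 activity probed with 3uM (final) Luciferin-IPA for 3hr, then luciferase read after One-Glo.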

Test [13] shares this target. As to the kind of experiment: Human pregnane X receptor (PXR) activation by small molecules, qHTS assay (AID 1346985). Note: nearly all actives have a fitted effect of over 40% in size. The procedure, abridged:
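DPX-2 cells (HepG2 co-transfected with a PXR response element and a CYP3A4-promoter luciferase construct) were seeded at 2,000 per well, rested 5 hr at 37C, then exposed to DMSO-dissolved compounds for 24 hr. Activation was read as luciferase luminescence.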

Test [14] addresses Cytochrome P450 2D6 (Homo sapiens) (UniProt P10635). In words: Cytochrome P450 Family 2 Subfamily D Member 6 (CYP2D6) small molecule antagonists: luciferase reporter qHTS assay (AID 1671196). Note: nearly all actives have a fitted effect of over 50% in size. Note: potency is the fitted concentration of half-maximal effect. In outline:
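Luminogenic proluciferin substrate, CYP2D6 enzyme; 10 min RT preincubation with compound, NADPH regeneration system added, 1 h RT. Stop/detection reagent, 20 min RT, luminescence read (RLU). Signal proportional to CYP activity.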

Voltage-gated inwardly rectifying potassium channel KCNH2 (Homo sapiens), sequence (Q12809 whole entry, looked up): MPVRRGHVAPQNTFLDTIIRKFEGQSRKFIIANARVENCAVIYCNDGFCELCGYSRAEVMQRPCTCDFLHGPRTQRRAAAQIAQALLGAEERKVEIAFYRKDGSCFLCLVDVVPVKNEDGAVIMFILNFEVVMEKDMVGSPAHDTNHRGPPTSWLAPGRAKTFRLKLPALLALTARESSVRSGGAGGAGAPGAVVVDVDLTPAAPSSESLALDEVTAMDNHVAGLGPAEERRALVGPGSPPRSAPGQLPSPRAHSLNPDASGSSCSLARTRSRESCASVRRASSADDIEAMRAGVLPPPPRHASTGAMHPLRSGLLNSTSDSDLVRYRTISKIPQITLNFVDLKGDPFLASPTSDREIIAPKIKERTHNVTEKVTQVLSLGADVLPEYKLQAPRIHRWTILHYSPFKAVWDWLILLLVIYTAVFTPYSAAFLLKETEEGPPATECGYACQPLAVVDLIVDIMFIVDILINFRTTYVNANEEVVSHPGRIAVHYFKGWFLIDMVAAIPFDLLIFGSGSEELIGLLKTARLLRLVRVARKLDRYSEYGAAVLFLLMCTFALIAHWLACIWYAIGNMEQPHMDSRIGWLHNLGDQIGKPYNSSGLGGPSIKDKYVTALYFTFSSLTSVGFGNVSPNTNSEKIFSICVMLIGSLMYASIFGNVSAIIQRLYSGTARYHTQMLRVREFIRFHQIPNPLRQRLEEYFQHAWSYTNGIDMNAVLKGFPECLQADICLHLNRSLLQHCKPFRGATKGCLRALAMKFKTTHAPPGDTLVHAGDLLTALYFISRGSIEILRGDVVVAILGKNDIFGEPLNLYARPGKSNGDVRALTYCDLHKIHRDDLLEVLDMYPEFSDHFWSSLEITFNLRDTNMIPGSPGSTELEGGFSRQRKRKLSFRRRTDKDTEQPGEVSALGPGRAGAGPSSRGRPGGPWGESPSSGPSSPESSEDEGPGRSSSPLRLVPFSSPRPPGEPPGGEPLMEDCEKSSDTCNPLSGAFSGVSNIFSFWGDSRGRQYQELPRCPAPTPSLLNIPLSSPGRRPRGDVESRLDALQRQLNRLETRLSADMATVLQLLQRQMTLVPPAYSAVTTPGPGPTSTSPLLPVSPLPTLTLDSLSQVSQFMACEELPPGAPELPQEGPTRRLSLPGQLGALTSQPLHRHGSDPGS
Cytochrome P450 2D6 (Homo sapiens), sequence (P10635 whole entry, looked up): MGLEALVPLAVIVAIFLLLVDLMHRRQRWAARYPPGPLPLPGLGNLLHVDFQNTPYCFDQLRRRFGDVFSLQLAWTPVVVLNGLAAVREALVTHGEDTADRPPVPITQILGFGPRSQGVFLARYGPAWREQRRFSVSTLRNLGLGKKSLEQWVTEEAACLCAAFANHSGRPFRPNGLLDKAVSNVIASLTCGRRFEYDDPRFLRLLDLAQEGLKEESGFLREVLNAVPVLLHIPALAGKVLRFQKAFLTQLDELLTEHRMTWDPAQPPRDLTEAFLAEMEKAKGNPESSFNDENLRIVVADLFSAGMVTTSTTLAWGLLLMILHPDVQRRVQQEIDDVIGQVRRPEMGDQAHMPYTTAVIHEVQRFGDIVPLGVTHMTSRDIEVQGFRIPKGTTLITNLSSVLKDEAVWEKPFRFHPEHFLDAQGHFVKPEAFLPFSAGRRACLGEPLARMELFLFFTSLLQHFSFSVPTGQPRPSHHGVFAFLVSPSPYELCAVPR
Nuclear receptor subfamily 1 group I member 2 (Homo sapiens), sequence (O75469 whole entry, looked up): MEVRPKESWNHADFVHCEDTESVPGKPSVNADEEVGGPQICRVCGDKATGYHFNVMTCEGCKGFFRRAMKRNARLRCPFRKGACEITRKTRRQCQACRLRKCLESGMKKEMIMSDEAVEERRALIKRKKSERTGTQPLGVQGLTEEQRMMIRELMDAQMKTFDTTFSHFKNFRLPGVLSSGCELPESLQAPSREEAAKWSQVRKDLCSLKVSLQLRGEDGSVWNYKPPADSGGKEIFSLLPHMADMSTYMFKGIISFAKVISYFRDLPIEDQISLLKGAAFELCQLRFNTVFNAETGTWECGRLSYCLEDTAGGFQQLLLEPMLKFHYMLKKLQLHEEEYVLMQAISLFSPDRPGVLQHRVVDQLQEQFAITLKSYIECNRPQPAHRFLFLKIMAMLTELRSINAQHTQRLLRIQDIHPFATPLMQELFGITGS
Cytochrome P450 2C9 (Homo sapiens), sequence (P11712 whole entry, looked up): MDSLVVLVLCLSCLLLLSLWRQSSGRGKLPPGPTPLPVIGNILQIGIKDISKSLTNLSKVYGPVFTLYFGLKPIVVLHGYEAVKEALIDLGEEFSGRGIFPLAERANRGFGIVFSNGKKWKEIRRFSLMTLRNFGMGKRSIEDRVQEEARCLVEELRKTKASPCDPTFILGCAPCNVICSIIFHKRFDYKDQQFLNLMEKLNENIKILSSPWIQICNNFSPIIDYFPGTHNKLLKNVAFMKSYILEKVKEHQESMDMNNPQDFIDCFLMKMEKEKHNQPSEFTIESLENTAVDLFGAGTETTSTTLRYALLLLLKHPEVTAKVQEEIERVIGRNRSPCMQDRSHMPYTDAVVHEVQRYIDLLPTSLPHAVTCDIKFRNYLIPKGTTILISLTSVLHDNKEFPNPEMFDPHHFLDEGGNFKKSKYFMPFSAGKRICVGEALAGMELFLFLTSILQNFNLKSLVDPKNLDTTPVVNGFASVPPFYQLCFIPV
Cytochrome P450 2C19 (Homo sapiens), sequence (P33261 whole entry, looked up): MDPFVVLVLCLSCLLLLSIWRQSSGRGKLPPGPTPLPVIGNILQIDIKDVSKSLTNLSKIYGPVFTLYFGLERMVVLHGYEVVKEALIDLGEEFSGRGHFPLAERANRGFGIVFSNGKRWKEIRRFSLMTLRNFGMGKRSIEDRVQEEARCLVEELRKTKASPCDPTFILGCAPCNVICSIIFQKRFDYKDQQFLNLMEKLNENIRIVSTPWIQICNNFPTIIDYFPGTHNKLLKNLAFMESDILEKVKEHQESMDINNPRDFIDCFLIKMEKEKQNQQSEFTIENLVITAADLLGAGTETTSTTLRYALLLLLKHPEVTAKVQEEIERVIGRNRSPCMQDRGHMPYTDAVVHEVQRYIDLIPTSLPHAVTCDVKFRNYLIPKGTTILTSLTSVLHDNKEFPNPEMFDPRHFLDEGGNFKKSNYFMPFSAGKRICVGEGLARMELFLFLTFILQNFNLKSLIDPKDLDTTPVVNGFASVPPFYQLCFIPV
Cytochrome P450 3A4 (Homo sapiens), sequence (P08684 whole entry, looked up): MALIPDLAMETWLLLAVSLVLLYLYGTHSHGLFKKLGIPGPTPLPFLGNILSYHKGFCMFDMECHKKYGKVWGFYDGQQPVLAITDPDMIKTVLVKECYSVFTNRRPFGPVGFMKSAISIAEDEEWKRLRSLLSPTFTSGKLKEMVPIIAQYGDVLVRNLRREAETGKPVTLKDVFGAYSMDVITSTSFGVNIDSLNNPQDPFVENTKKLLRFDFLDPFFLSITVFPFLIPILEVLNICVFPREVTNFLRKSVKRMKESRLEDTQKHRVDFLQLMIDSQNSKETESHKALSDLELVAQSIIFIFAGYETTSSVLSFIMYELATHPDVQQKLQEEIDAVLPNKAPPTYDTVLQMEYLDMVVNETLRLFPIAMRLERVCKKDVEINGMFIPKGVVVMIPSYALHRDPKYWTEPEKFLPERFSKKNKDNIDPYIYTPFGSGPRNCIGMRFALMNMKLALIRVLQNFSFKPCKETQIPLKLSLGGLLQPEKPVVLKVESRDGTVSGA
Cytochrome P450 1A2 (Homo sapiens), sequence (P05177 whole entry, looked up): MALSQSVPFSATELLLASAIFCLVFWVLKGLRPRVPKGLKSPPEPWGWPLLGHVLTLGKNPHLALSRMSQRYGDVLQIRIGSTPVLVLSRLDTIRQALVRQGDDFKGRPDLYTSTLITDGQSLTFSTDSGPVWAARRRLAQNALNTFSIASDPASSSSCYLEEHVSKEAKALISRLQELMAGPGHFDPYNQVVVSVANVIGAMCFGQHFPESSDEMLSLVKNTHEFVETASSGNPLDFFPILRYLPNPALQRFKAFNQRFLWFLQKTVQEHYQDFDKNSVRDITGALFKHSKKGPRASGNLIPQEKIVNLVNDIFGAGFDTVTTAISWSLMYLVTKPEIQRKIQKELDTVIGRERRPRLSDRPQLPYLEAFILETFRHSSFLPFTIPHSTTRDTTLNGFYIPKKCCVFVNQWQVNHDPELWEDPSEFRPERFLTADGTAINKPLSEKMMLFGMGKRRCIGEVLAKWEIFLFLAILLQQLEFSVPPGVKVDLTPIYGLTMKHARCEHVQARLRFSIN

In the case of `O=C1CCCN1`, the outcome in [1] was inactive. Moreover, the Potency in test [2] was 69.3 µM (active) and inactive; in [7], 8.05 µM (active) and inactive; in test [11], 7.17 µM (active) and inactive. Moreover, the Potency result in [3], in [4], in test [5], in [6], in test [8] and in [9] was “inactive” throughout. Also, the Potency entry in [10] is “inactive”.
As for `O=C(O)c1ccccn1`, the result in test [1] and in [12] was inactive. In addition, the Potency result in test [2], in [13], in test [3], in test [4], in test [5] and in test [6] was “inactive” each time. Besides, the Potency result in [14], in test [7], in test [9], in test [10] and in [11] was “inactive” throughout.
As to `Cn1cc(-c2ccccc2)c(=O)c(-c2cccc(C(F)(F)F)c2)c1`, in [1], the compound was classed as inactive. For the same compound, the Potency in test [2] was 29.9 µM (active) and 17.2 µM (active); in [7] it was 1.95 µM (active) and 2.83 µM (active); in [11], 12.3 µM (active) and 12.6 µM (active). Further, the Potency result in test [4], in test [5], in test [6] and in test [10] was “inactive” throughout.
For the compound `CCC(C)(CC)c1cc(NC(=O)c2c(OC)cccc2OC)on1`, in test [1], the result was inactive. Further, the Potency in test [2] is 4.34 µM (active) and 831 nM (active); in [7], 40 µM (active) and 68.3 µM (active); in test [11] it was 799 nM (active) and 1.93 µM (active). Besides, the Potency entry in test [4] was “inactive”.
Regarding `CCCC1COC(Cn2cncn2)(c2ccc(Cl)cc2Cl)O1` (stereo not given), the compound was classed as inactive in test [1]. In addition, the Potency was 31.2 µM (active) and 9.69 µM (active) in test [2]; 32.3 µM (active) and 35.6 µM (active) in test [14]; 456 nM (active) and 356 nM (active) in [7]; 2.04 µM (active) and 2.24 µM (active) in [8]; 51.2 nM (active) and 56.4 nM (active) in test [11]. For the same compound, the Potency result in [4] and in test [5] was “inactive” each time.
For `CC(C)N1C(=O)c2ccccc2NS1(=O)=O`, the result in test [1] was inactive. The Potency result in [2], in test [3], in test [4], in test [5], in [6] and in [10] was “inactive” throughout. In test [11], the Potency entry is “inactive”. Besides, the Potency in test [8] was 20 µM (active) and 17.8 µM (active).
With `CC(C)(Cl)Cl`, the outcome in test [1] was inactive. Besides, the Potency result in [2], in test [4], in test [5], in test [14], in test [10] and in test [11] was “inactive” throughout. Besides, the Potency is 40.6 µM (active) and 71 µM (active) in test [7]; “inactive and 44.8 µM (active)” in [9].
In the case of `CC(C)NC(=O)N1CC(=O)N(c2cc(Cl)cc(Cl)c2)C1=O`, in test [1], the result was inactive. The Potency in test [2] is 24.3 µM (active) and 54.5 µM (active); in test [7], 7.96 µM (active) and 8.94 µM (active); in test [8] it was 1.26 µM (active). Further, the Potency result in [4], in test [5], in [6] and in test [11] was “inactive” in each case.
Consider `BrCCBr`, for which the outcome in [1] was inactive. The Potency entry in test [2], in [4], in test [5], in [6], in test [10] and in [11] was “inactive” in each case. Also, the Potency in test [7] is 69.1 µM (active) and inactive; in [9], 30.9 µM (active) and inactive.
As for `CCCCOC(=O)c1ccccc1C(=O)OCCCC`, the compound was classed as inactive in [1]. Further, the Potency entry in [2], in test [3], in [4], in test [5], in test [10] and in test [11] was “inactive” throughout. Besides, the Potency in [7] was 5.64 µM (active) and 3.99 µM (active); in test [8], 35.6 µM (active); in test [9], 5.03 µM (active) and 8.94 µM (active).
Consider `CCCCCCCCCl`, for which, in test [1], the call was inactive. In addition, in test [2], the Potency was 63.1 µM (active) and inactive. For the same compound, the Potency entry in test [3], in [4], in test [5], in [6], in test [14] and in test [7] was “inactive” throughout. In addition, the Potency entry in test [8] and in test [11] was “inactive” each time.
Regarding `CCCCN(CC)C(=O)SCCC`, the result in test [1] was inactive. Further, the Potency result in [2], in test [3], in [4], in test [5], in [14] and in [10] was “inactive” throughout. In addition, the Potency entry in test [11] was “inactive”. The Potency in [7] is 80.5 µM (active) and inactive.
Regarding `CCOP(=S)(OCC)Oc1cnc2ccccc2n1`, in [1], the compound was classed as inactive. For the same compound, the Potency entry is “inactive and 30.6 µM (active)” in [2]; “inactive and 35.6 µM (active)” in [5]; 35.6 µM (active) in test [14]; “inactive and 448 nM (active)” in [7]; “inactive and 1.12 µM (active)” in test [8]; “inactive and 2.24 µM (active)” in test [9]. Moreover, the Potency entry in test [11] is “inactive and 6.33 µM (active)”. Further, the Potency result in test [4] and in [10] was “inactive” each time.
For `CC(=O)C=C(C)C`, in [1], the compound was called inactive. For the same compound, the Potency entry in test [2], in test [3], in [4], in test [5], in [14] and in [7] was “inactive” in each case. Besides, in test [11], the Potency result is “inactive”.
In the case of `Cc1ccc(N)cc1Cl`, the call in [1] was inactive. In addition, the Potency result in test [2], in test [3], in test [4] and in test [5] was “inactive” throughout. Moreover, the Potency is 7.18 µM (active) and 11.2 µM (active) in [7]; 32.1 µM (active) and 35.6 µM (active) in test [8]; 1.28 µM (active) and 1.59 µM (active) in [9].
Consider `CC(C)OC(=O)Nc1ccccc1`, for which the call in test [1] was inactive. Moreover, the Potency in test [2] was 38.6 µM (active); in test [7] it was 40 µM (active); in [9], 28.3 µM (active) and 39.9 µM (active). Also, the Potency result in test [3], in test [4], in test [5], in test [6], in test [10] and in [11] was “inactive” each time.
Regarding `CC(C)C1(C)N=C(c2nc3ccccc3cc2C(=O)O)NC1=O` (stereo not given), the outcome in test [1] was inactive. Further, the Potency entry in test [2], in test [3], in test [4], in test [5], in [6] and in test [14] was “inactive” in each case. For the same compound, the Potency entry in test [7], in test [8] and in test [11] was “inactive” each time.
